Mtb MenB inh: Mtb MenB enzyme inhibition | P9WNP5 | MenB enzyme assay, absorbance read-out | inhibition, % (no concentration beside the values) | actives 0.43% (n = 100,000); in the data active = inhibition above about 21%, passing the limit was not always enough
Target sequence (P9WNP5 whole entry, looked up): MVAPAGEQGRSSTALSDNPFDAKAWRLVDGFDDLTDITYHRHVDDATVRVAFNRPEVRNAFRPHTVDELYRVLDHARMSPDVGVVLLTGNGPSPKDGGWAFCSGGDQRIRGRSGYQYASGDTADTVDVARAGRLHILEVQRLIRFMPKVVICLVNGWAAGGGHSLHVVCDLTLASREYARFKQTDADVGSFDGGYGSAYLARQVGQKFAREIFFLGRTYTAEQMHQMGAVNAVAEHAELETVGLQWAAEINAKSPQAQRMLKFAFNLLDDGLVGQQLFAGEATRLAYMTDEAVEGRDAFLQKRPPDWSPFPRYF
AID504770: E. coli YBA685 growth inhibition, screen for V. cholerae RctB inhibitors. actives 0.27% (n = 130,000). AID 504770. z-score (concentration not given with the values). E. coli YBA685 rctB-dependent plasmid, OD600 growth, 3 h; hits give low values; in the data active = z-score below about -2, passing the limit was not always enough
Polio RdRp inh: inhibitors of poliovirus RNA polymerase binding and polymerization | P03300 | % elongation, % (compound at 16.7 µg/mL) | poliovirus polymerase elongation, fluorescence polarization; hits give low values | actives 0.66% (n = 150,000); in the data active = % elongation below about 90%
Mtb MbtI inh: inhibitors of Mycobacterium tuberculosis siderophore enzyme MbtI. P9WFX0. purified MbtI enzyme, fluorescence intensity read-out. actives 0.89% (n = 100,000). inhibition, % (concentration not given with the values); in the data active = inhibition mostly above about 56%, no sharp cut-off; inactive = mostly below about 77%
Of the large screens only hits and unclear results are named; the others gave an inactive call. Compounds with a hit are over-represented: about 1.4% of the library has one in this group of screens.

C=CCn1c(Sc2ncnc3sc(C)c(C)c23)nnc1C1CCCCC1	none
O=C(CC(NC1CC1)C(=O)O)c1ccc(Cl)cc1 (stereo not drawn)	Mtb MenB inh 35 (no result: Mtb MbtI inh)
CCN1/C(=C/c2scc[n+]2C)C=C(C)c2cc(OC)c3ccccc3c21	Polio RdRp inh 56.0
CNC(=O)c1ccc2c(c1)CCCN2S(C)(=O)=O	none
CN(C)CCN1CCNCC1	Mtb MenB inh 34
CCN1CSC(=S)N(Cc2ccc(OC)cc2)C1	none
CNC(=O)CSCc1cc(C)cc(C)c1	none
Cc1cc(C)n(C(=O)c2cccs2)n1	none
Cc1ccc(C(=O)C(C)OC(=O)C2=COCCO2)cc1C (stereo not drawn)	Polio RdRp inh 90
COC(=O)c1c[nH]n2c(=O)c3c(nc12)CCN(Cc1ccccc1)C3	none
CCC(=O)c1cc(Cl)ccc1O	none
CCOc1ccc(NC(=O)c2c(NC(=O)c3ccccc3Br)sc3c2CCC(C)C3)cc1 (stereo not drawn)	Polio RdRp inh 78 (no result: Mtb MenB inh, AID504770, Mtb MbtI inh)
COc1cccc(NC(=O)Cn2sc3ccccc3c2=O)c1	AID504770 -2.5
Cc1sc2c(c1C)c(=O)nc1n2C(CSc2nc3sc4c(c3c(=O)[nH]2)CCCC4)CS1 (stereo not drawn)	none
COC(=O)c1sc(=S)n(-c2cc(OC)ccc2OC)c1N	none
O=C(/C=C/c1ccccc1)Oc1nc2ccccc2s1	Polio RdRp inh 85 (no result: Mtb MbtI inh)
CN(C)c1ccc(/C=C/c2noc(-c3ccccc3O)n2)cc1	none (no result: Mtb MenB inh, AID504770, Mtb MbtI inh)
CCN(CC)c1ncnc2sc(C)c(C)c12	none (no result: Mtb MenB inh)
COc1ccc(OC)c(-n2c(N)c(C#N)c3nc4ccccc4nc32)c1	AID504770 -2.1
Nc1cc2ccccc2cc1C(=O)O	Polio RdRp inh 52
CCC(=O)Nc1nc2ccccc2s1	none (no result: Mtb MenB inh, Polio RdRp inh)
O=C1C=C/C(=N/N(Cc2ccccc2)c2ccccc2)O1	Mtb MbtI inh 90
CC(=O)OC1CCC([N+](C)(C)C)C(OC(C)=O)C1[N+](C)(C)C (stereo not drawn)	none (no result: Mtb MbtI inh)
Cc1ccc(S(=O)(=O)/N=C2\C=C(Sc3ncn[nH]3)C(=O)c3ccccc32)cc1	Mtb MbtI inh 85.7
CC(C)CN(CC(C)C)C(=O)C1CCCCC1C(=O)O (stereo not drawn)	Mtb MenB inh 30
O=c1[nH]ccn(-c2ccccc2)c1=O	none
CCN(N)c1nc(Cl)cc(C)c1C#N	none (no result: Mtb MbtI inh)
COc1cccc(NC(=O)c2ccc(OC(=S)N3CCC(C)CC3)cc2)c1	AID504770 -2.8 (no result: Mtb MbtI inh)
O=C(CN1C(=O)CSC1=O)Nc1nccs1	none
COC(=O)C(C#N)c1nc2ccccc2nc1Cl (stereo not drawn)	Polio RdRp inh 83.0
CCO/C=C1\C(=O)N(C)C(=O)c2ccccc21	Polio RdRp inh 10 (no result: Mtb MenB inh)
S=c1cc(-c2ccccc2)[nH]c(=S)[nH]1	Mtb MbtI inh 86
CCOc1ccc(C(=O)NC(C(=O)Nc2ccc(S(=O)(=O)N(C)C)cc2)C(C)C)cc1 (stereo not drawn)	AID504770 -5
COc1ccc(Cl)cc1NC(=O)c1c(NCc2sccc2C)sc2c1CCCC2	Polio RdRp inh 70.0 (no result: Mtb MenB inh, AID504770, Mtb MbtI inh)
O=C(NCc1ccco1)C(Sc1ccccc1)c1ccccc1 (stereo not drawn)	Mtb MenB inh 33
N#Cc1cc(Cl)ccc1Nc1ncnc(N)n1	AID504770 -2.4 (no result: Mtb MenB inh, Polio RdRp inh, Mtb MbtI inh)
CC(=O)NC(Cc1ccccc1)C(=O)NC1CCN(C(=O)c2ccccc2)CC1 (stereo not drawn)	none
COC(=O)CC1C(=O)NCCN1C(=O)CSc1nc2ccccc2c(=O)n1-c1ccc(C)cc1 (stereo not drawn)	none
Cn1c(=O)c(C2=NS(=O)(=O)c3ccccc3N2)c(O)c2ccccc21	Mtb MenB inh 32.8
O=C(O)C1CSC2(CCN(Cc3ccccc3)CC2)N1 (stereo not drawn)	Mtb MenB inh 38
COC(=O)NCCSc1nnnn1-c1ccccc1	Mtb MenB inh 30.7
CC(C)Cn1cc(NC(=O)N2CCN(c3ccccc3)CC2)c2ccccc2c1=O	none
Cn1c(CC(=O)c2ccc(O)cc2O)nc2ccccc21	none (no result: Mtb MenB inh, Polio RdRp inh)
COc1cc(OC)c2c(C(=O)O)cc(-c3ccc(O)c(OC)c3)nc2c1	none (no result: Mtb MenB inh, Polio RdRp inh)
O=C(N1CCOCC1)N1CCN(c2ccccc2F)CC1	none
CNC1(C#N)CCC(C)CC1 (stereo not drawn)	AID504770 -2.3
CN=C1c2c(C)c3cc(OC)ccc3n2CCN1C	none
O=C(O)C1CSC2c3ccccc3C(=O)N12 (stereo not drawn)	Mtb MenB inh 39
O=C(O)c1cc2ccccc2nc1Cl	Polio RdRp inh 76
Cc1nc(-c2nnc(SCc3ccc(Cl)cc3)o2)cs1	none (no result: Mtb MenB inh, Polio RdRp inh, Mtb MbtI inh)
CN(C)CCN1C(=O)C(=O)/C(=C(/O)c2ccc(S(=O)(=O)N(C)C)cc2)C1c1ccccc1 (stereo not drawn)	none (no result: Mtb MbtI inh)
Fc1ccccc1C=Nc1cccc2ccccc12	none
Cc1cn([C@H]2C[C@H](N=[N+]=[N-])[C@@H](CO)O2)c(=O)[nH]c1=O	AID504770 -2.5
COc1cc(OC)c(NC(=O)Cn2c3ccccc3c3nc(=O)cc(C)n32)cc1Cl	none (no result: Mtb MenB inh, Polio RdRp inh, Mtb MbtI inh)
CCOC(=O)c1c(NC(=O)c2cc(-c3ccc(OC)c(OC)c3)on2)sc2c1CCCC2	none (no result: Mtb MenB inh, AID504770, Mtb MbtI inh)
Oc1ccccc1-c1nc(/C=C/c2ccccc2Cl)no1	Polio RdRp inh 41 (no result: Mtb MenB inh, AID504770, Mtb MbtI inh)
CCOC(=O)c1c(-c2ccccc2)csc1NC(=O)c1cc(-c2cccc(OC)c2)on1	Polio RdRp inh 71.0 (no result: Mtb MenB inh, AID504770, Mtb MbtI inh)
CN(C)c1ccc(NC(=O)c2ccccn2)cc1	none
Cc1csc2c(N3CCN(C(=S)NCC4CC4)CC3)ncnc12	none
COC(=O)c1cc(S(=O)(=O)NC(C)(C)C)cn1C	none
CCOC(=O)c1ccc(-n2c(N)c(C(=O)N3CCCC3)sc2=S)cc1	Mtb MbtI inh 93
CN(C)CCNC(=O)c1ccc(Br)s1	Polio RdRp inh 89
CCn1c(C(=O)OC)cc2c1ccn2-c1ccc(F)cc1	Mtb MenB inh 32
Cc1cc(OC(=O)c2ccccc2)n[nH]1	none
N#CC1=C(N)OC2=C(CCCC2=O)C1c1ccccc1C(F)(F)F (stereo not drawn)	none (no result: Mtb MbtI inh)
CCOC(=O)c1sc(C)c2c(=O)[nH]c(-c3ccc(SC)cc3)nc12	Mtb MbtI inh 64 (no result: Mtb MenB inh, Polio RdRp inh)
CC(C)C(=O)Nc1cccc(-c2nc3ccccc3c(=O)o2)c1	AID504770 -3.5
COc1ccc(Cc2nn3c(Cc4ccccc4)nnc3s2)cc1	Mtb MbtI inh 93
O=c1[nH]c2ccccc2[nH]1	none
CN(C)c1ccc(NC(=S)N=P(c2ccncc2)(N(C)C)N(C)C)cc1	Mtb MbtI inh 81
O=C(O)c1cc(=O)c2ccccc2[nH]1	none
O=C1NCC(O)=C1/C=N/Nc1ccccc1	AID504770 -4
CC1=NN(c2ccccc2)C(=O)C1C(=O)c1ccc(F)cc1 (stereo not drawn)	none
Cc1nc(C(=O)NC2(O)C(=O)c3ccccc3C2=O)cs1	none (no result: Mtb MenB inh, Polio RdRp inh, Mtb MbtI inh)
O=C(NCCSc1nnnn1-c1ccccc1)c1ccccc1	none

Screens from PubChem.
